# Measurements taken from PubChem BioAssay (EPA / NIEHS).
# Inconclusive results are not listed. Calls of active or inactive are those of the source. The calls were made as follows, unless noted: active = hit-call score of the fitted dose curve at least 0.9, where 1 is the maximum; inactive = score below 0.9.
# Key:
# [1] = biological target: Myc proto-oncogene protein (Homo sapiens) (UniProt P01106); test: ATG_Myc_CIS: Attagene CIS-FACTORIAL HepG2 Assay for human Myelocytomatosis (Myc) Proto-Oncogene Transcription Factor (AID 2282990); settings: HepG2, Attagene cis-reporter transcription factor activity; actives raise or lower the signal
# In short: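 HepG2 cells transiently transfected with multiple cis-promoter-driven reporter transcription units, so endogenous TF activity is read. After 24 h compound exposure, reporter mRNA was quantified by RT-PCR, 6-FAM labelling, HpaI digestion and capillary electrophoresis; bidirectional fit versus DMSO.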
# [2] = ATG_NRF2_ARE_CIS: Attagene CIS-FACTORIAL HepG2 Assay for human Nuclear Factor Erythroid 2 Related Factor 2 (NFR2) response to Antioxidant Response Elements (ARE) (AID 2282992); settings: HepG2 Attagene ARE/NRF2 reporter, transcription factor activity; actives raise or lower the signal;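 as to AC50: reporter mRNA level measured by RT-PCR and capillary electrophoresis fluorescence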
# In short: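 Multiplexed reporter mRNA profiling in HepG2 after a 24 h chemical exposure. Curves fitted in both directions relative to DMSO negative control.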
# [3] = ATG_Oct_MLP_CIS: Attagene CIS-FACTORIAL HepG2 Assay for human Octamer-Binding Transcription Factor (Oct) (AID 2282993); settings: HepG2 Attagene cis-factorial Oct reporter, mRNA; actives raise or lower the signal
# In short: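 Readout is reporter transcript level from RT-PCR with fluorescent primer extension and capillary electrophoresis, fitted in both directions against DMSO. Transfected HepG2 reporter units report endogenous factor activity after 24 h dosing.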
# [4] = BSK_3C_TissueFactor: BioMAP Diversity Plus: 3C Assay for Tissue Factor Biomarker Activity (AID 2282997); settings: BioMAP 3C HUVEC, tissue factor biomarker readout; actives raise or lower the signal
# In short: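 Human vascular primary cells (umbilical vein endothelium) received test chemical; Tissue Factor was determined by ELISA at 24 h, and both gain and loss of signal versus DMSO were fitted.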
# [5] = BSK_3C_uPAR: BioMAP Diversity Plus: 3C Assay for Urokinase-type plasminogen activator receptor (uPAR) Biomarker Activity (AID 2282998); settings: BioMAP 3C HUVEC, uPAR biomarker ELISA; actives raise or lower the signal
# In short: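 Cell-surface uPAR on HUVEC (3C system) read by ELISA at 24 h post-treatment, with DMSO as baseline and fitting in both directions. Parallel cultures stained with SRB to flag overt cytotoxicity.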
# [6] = BSK_3C_VCAM1: BioMAP Diversity Plus: 3C Assay for Vascular cell adhesion molecule 1 (VCAM1) Biomarker Activity (AID 2282999); settings: BioMAP 3C HUVEC, VCAM1 ELISA, cytokine-stimulated; actives raise or lower the signal
# In short: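 Human umbilical vein endothelial cells were dosed with compound for 24 h, after which cell-surface VCAM-1 was quantified by ELISA. Bidirectional curve fitting used DMSO as negative control and activity baseline.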
# [7] = BSK_4H_Eotaxin3: BioMAP Diversity Plus: 4H Assay for Eotaxin 3 Biomarker Activity (AID 2283000); settings: primary human endothelial cells (HUVEC); actives raise or lower the signal;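 also: CCL26 protein level quantified by ELISA in parallel with SRB cytotoxicity check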
# In short: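 Readout is Eotaxin-3 (CCL26) level by ELISA in primary human umbilical vein endothelial cells harvested 24 h after chemical exposure; activity fitted in both directions against DMSO control.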
# [8] = read-out: Intercellular Adhesion Molecule 1 (ICAM1), ICAM1 (gene 3383); test: BSK_3C_ICAM1: BioMAP Diversity Plus: 3C Assay for Intercellular Adhesion Molecule 1 (ICAM1) Biomarker Activity (AID 2283003); settings: primary human endothelial cells (HUVEC); actives raise or lower the signal
# In short: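 Human vascular endothelial primary cells, 3C conditions, 24 h treatment. ICAM-1 by ELISA.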
# [9] = BSK_3C_Proliferation: Cell Proliferation Assessment in the BioMAP Diversity Plus: 3C Assay (AID 2283006); settings: primary human endothelial cells (HUVEC)
# In short: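 Proliferation of human vascular endothelial primary cells after 48 h dosing, quantified as SRB-stained protein at 560 nm relative to DMSO.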
# [10] = biological target: Peroxisome proliferator-activated receptor gamma (Homo sapiens) (UniProt P37231); test: ATG_PPARg_TRANS: Attagene TRANS-FACTORIAL HepG2 Assay for human Peroxisome Proliferator-activated Receptor-gamma (PPARg) (AID 2283007; active = hit-call score of the fitted dose curve at least 0.9, where 1 is the maximum)
# In short: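 HepG2 cells are transiently transfected with GAL4-UAS reporter units driven by chimeric NR-Gal4 fusions and dosed for 24 h. Reporter mRNA is quantified by RT-PCR, 6-FAM labelling, HpaI digestion and capillary electrophoresis. Induction is scored against DMSO.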
# [11] = biological target: human RAR-related Orphan Receptor gamma (RORg), RORC (gene 6097) (UniProt P51449); test: ATG_RORg_TRANS: Attagene TRANS-FACTORIAL HepG2 Assay for human RAR-related Orphan Receptor gamma (RORg) (AID 2283011; active = hit-call score of the fitted dose curve at least 0.9, where 1 is the maximum)
# In short: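 Transient MRTU transfection of HepG2 (TRANS format, exogenous NR-Gal4 chimera). 24 h dosing. Total RNA → oligo(dT) RT → PCR → 6-FAM labelling → HpaI cut → CE. Gain vs DMSO.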
# [12] = biological target: Cellular tumor antigen p53 (Homo sapiens) (UniProt P04637); test: ATG_p53_CIS: Attagene CIS-FACTORIAL HepG2 Assay for human p53 Transcription Factor (AID 2282994); settings: HepG2 p53 cis-element reporter, Attagene mRNA; actives raise or lower the signal
# In short: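 Multiplexed reporter mRNA assay in human HepG2 liver cells; cis-regulated units report endogenous factor activity. Values come from bidirectional curve fitting against DMSO negative control after 24 h treatment.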
# [13] = biological target: human Peroxisome Proliferator-activated Receptor alpha (PPARa), PPARA (gene 5465) (UniProt Q07869); test: ATG_PPARa_TRANS: Attagene TRANS-FACTORIAL HepG2 Assay for human Peroxisome Proliferator-activated Receptor alpha (PPARa) (AID 2283001; active = hit-call score of the fitted dose curve at least 0.9, where 1 is the maximum;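 as to AC50: potency for gain of reporter signal over DMSO so agonist or activator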)
# In short: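 HepG2 cells transiently transfected with multiplexed GAL4-UAS reporter units and chimeric NR-Gal4 constructs were dosed for 24 h. Reporter mRNA was measured by RT-PCR with fluorescent labelling and capillary electrophoresis; gain of signal fitted against DMSO.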
# [14] = biological target: Nuclear receptor subfamily 1 group I member 2 (Homo sapiens) (UniProt O75469); test: ATG_PXR_TRANS: Attagene TRANS-FACTORIAL HepG2 Assay for human Pregnane X Receptor (PXR) (AID 2283008; active = hit-call score of the fitted dose curve at least 0.9, where 1 is the maximum)
# In short: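 Measures mRNA induction of a GAL4-UAS-driven reporter in human HepG2 cells transiently expressing PXR fused to Gal4, following 24 h treatment. DMSO served as negative control and baseline.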
# [15] = biological target: human Retinoic Acid Receptor gamma (RARg), RARG (gene 5916) (UniProt P13631); test: ATG_RARg_TRANS: Attagene TRANS-FACTORIAL HepG2 Assay for human Retinoic Acid Receptor gamma (RARg) (AID 2283009; active = hit-call score of the fitted dose curve at least 0.9, where 1 is the maximum)
# In short: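 HepG2, RARg-GAL4 TRANS system, 24 h exposure; reporter mRNA by RT-PCR + CE fluorescence; increase over DMSO.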
# [16] = biological target: human RAR-related Orphan Receptor beta (RORb), RORB (gene 6096) (UniProt Q92753); test: ATG_RORb_TRANS: Attagene TRANS-FACTORIAL HepG2 Assay for human RAR-related Orphan Receptor beta (RORb) (AID 2283010; active = hit-call score of the fitted dose curve at least 0.9, where 1 is the maximum)
# In short: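 In this TRANS-format test, human HepG2 cells express chimeric NR-Gal4 fusion proteins driving GAL4-UAS reporters. After 24 h dosing, reporter transcripts are measured by fluorescent RT-PCR/capillary electrophoresis, with DMSO as negative control.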
# [17] = biological target: human Peroxisome Proliferator-activated Receptor delta (PPARd), PPARD (gene 5467) (UniProt Q03181); test: ATG_PPARd_TRANS: Attagene TRANS-FACTORIAL HepG2 Assay for human Peroxisome Proliferator-activated Receptor delta (PPARd) (AID 2283002; active = hit-call score of the fitted dose curve at least 0.9, where 1 is the maximum)
# In short: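 HepG2 cells transiently transfected with multiplexed GAL4-UAS reporter units and exogenous chimeric NR-Gal4 proteins; 24 h compound exposure. Reporter mRNA measured by RT-PCR, 6-FAM labelling, HpaI digestion and capillary electrophoresis; gain of signal versus DMSO.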
# [18] = biological target: Retinoic acid receptor alpha (Homo sapiens) (UniProt P10276); test: ATG_RARa_TRANS: Attagene TRANS-FACTORIAL HepG2 Assay for human Retinoic Acid Receptor alpha (RARa) (AID 2283005; active = hit-call score of the fitted dose curve at least 0.9, where 1 is the maximum)
# In short: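 HepG2 cells transiently transfected with multiple reporter units expressing chimeric RARα-GAL4 fusion, with GAL4-UAS-driven reporters. After 24 h compound exposure, reporter mRNA induction quantified by RT-PCR and capillary electrophoresis with fluorescent labeling; gain-of-signal fitted relative to DMSO control.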
# [19] = biological target: human Retinoic Acid Receptor beta (RARb), RARB (gene 5915) (UniProt P10826); test: ATG_RARb_TRANS: Attagene TRANS-FACTORIAL HepG2 Assay for human Retinoic Acid Receptor beta (AID 2283004; active = hit-call score of the fitted dose curve at least 0.9, where 1 is the maximum)
# In short: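 Readout is reporter mRNA induction: RNA reverse-transcribed, PCR-amplified, FAM-labelled, HpaI-cut and resolved by capillary electrophoresis. Transiently transfected HepG2 cells carrying exogenous NR–Gal4 chimeras were dosed for 24 h; activity fitted upward relative to DMSO.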
# Chain of human Peroxisome Proliferator-activated Receptor alpha (PPARa), PPARA (gene 5465) (Q07869 whole entry, looked up, the tested form may be a part): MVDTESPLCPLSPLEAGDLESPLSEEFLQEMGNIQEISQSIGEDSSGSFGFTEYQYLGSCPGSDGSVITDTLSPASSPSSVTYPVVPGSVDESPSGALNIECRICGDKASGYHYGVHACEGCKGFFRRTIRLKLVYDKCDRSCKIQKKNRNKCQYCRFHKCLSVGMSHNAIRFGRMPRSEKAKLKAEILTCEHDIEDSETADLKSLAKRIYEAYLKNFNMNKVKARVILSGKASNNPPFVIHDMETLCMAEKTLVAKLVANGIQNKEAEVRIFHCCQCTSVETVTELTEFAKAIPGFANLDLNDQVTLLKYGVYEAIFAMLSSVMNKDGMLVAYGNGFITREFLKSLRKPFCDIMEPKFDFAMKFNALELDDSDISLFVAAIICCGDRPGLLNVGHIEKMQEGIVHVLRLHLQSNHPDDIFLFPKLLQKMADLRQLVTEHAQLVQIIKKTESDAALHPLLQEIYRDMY
# Chain of human RAR-related Orphan Receptor gamma (RORg), RORC (gene 6097) (P51449 whole entry, looked up, the tested form may be a part): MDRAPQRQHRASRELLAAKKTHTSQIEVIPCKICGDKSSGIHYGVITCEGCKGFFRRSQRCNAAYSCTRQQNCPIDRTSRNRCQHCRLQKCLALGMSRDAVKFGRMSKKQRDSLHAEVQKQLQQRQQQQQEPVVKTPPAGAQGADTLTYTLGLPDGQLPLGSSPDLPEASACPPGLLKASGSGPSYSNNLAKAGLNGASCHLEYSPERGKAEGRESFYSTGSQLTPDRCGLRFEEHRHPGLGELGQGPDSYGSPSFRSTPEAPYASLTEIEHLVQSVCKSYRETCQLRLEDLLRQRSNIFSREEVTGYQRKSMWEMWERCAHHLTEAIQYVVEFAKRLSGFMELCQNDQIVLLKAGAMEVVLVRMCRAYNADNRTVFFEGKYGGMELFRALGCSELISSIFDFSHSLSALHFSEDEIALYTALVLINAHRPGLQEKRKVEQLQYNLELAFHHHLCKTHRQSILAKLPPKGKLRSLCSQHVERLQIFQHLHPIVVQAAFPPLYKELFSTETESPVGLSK
# Chain of Nuclear receptor subfamily 1 group I member 2 (Homo sapiens) (O75469 whole entry, looked up, the tested form may be a part): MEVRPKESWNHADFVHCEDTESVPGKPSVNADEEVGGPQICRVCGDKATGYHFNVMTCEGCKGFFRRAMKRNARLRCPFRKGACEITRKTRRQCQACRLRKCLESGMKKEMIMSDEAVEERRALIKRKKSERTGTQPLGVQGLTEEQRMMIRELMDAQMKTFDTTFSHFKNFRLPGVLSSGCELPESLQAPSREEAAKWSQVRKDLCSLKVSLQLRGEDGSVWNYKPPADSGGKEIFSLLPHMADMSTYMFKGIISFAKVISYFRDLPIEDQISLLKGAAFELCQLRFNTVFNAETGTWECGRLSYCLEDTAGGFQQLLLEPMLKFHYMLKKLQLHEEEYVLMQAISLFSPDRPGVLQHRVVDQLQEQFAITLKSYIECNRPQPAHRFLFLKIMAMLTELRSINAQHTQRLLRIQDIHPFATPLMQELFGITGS
# Chain of human Peroxisome Proliferator-activated Receptor delta (PPARd), PPARD (gene 5467) (Q03181 whole entry, looked up, the tested form may be a part): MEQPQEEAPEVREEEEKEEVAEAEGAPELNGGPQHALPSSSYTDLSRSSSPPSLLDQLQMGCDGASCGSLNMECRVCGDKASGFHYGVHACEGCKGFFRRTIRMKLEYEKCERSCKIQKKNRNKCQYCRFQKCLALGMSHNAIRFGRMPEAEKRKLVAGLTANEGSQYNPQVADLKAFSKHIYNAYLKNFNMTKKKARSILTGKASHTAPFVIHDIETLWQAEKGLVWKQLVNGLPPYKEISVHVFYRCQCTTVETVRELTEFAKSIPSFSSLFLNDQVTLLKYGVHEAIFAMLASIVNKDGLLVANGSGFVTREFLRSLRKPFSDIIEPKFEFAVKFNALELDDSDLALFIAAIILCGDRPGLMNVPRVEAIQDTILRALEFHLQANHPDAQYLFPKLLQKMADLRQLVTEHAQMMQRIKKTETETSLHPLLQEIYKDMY
# Chain of Cellular tumor antigen p53 (Homo sapiens) (P04637 whole entry, looked up): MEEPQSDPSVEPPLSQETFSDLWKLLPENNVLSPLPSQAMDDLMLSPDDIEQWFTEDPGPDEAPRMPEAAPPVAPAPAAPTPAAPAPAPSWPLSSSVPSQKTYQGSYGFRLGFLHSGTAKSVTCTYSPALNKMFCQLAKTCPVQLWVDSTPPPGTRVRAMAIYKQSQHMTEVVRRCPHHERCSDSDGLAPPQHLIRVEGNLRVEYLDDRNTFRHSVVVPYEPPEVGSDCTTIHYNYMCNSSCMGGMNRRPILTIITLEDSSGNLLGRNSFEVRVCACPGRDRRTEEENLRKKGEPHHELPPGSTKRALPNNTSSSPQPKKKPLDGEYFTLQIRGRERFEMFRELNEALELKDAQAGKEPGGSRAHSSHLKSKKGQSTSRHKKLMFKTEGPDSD
# Chain of human Retinoic Acid Receptor gamma (RARg), RARG (gene 5916) (P13631 whole entry, looked up, the tested form may be a part): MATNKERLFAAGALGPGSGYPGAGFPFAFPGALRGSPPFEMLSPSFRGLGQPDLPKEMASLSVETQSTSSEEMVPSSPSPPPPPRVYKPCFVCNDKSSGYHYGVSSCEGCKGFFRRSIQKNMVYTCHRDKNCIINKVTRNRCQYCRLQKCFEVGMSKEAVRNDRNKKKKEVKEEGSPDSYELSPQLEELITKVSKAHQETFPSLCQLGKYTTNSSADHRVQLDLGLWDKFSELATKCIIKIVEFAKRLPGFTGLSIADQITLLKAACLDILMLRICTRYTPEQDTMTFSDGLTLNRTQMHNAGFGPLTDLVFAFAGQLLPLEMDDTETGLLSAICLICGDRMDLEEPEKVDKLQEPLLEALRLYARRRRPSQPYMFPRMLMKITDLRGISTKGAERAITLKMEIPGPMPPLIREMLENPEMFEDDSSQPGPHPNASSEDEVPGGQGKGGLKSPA
# Chain of Myc proto-oncogene protein (Homo sapiens) (P01106 whole entry, looked up): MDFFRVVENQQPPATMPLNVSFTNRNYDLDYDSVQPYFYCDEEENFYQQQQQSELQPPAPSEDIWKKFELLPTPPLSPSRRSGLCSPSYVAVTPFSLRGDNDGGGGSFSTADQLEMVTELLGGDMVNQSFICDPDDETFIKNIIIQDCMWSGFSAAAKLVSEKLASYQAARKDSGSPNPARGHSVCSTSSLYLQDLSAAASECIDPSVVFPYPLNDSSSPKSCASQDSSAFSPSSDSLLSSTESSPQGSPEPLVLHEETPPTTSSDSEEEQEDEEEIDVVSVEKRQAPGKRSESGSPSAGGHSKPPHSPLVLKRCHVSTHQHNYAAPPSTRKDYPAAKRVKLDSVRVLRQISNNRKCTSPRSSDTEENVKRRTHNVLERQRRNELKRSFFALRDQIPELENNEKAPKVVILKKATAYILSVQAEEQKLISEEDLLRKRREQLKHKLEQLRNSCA
# Chain of human RAR-related Orphan Receptor beta (RORb), RORB (gene 6096) (Q92753 whole entry, looked up, the tested form may be a part): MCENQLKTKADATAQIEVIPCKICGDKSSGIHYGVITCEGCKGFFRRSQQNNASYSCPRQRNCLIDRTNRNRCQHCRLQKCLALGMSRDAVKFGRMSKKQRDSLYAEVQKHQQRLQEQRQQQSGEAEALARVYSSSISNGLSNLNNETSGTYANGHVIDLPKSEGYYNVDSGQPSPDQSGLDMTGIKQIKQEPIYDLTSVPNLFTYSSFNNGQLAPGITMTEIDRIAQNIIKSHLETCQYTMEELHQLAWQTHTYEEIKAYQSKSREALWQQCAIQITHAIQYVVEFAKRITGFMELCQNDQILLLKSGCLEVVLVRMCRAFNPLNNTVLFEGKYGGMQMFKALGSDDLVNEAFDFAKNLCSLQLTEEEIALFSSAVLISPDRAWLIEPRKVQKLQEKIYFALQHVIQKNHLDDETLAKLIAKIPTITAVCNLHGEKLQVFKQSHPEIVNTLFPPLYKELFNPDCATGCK
# Chain of Peroxisome proliferator-activated receptor gamma (Homo sapiens) (P37231 whole entry, looked up, the tested form may be a part): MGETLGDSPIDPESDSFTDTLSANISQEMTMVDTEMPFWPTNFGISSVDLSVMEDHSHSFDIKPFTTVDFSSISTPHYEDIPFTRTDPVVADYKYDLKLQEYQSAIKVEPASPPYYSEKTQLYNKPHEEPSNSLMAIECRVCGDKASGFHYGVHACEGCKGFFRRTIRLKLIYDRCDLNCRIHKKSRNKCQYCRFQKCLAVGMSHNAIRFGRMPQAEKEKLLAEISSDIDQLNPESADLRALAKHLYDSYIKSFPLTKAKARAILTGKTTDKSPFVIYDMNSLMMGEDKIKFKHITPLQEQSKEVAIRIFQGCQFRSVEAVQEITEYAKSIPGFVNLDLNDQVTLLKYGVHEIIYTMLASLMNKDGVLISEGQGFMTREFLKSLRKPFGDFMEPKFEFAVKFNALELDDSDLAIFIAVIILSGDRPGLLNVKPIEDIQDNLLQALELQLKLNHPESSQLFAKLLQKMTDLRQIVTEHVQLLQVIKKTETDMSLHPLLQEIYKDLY
# Chain of Retinoic acid receptor alpha (Homo sapiens) (P10276 whole entry, looked up, the tested form may be a part): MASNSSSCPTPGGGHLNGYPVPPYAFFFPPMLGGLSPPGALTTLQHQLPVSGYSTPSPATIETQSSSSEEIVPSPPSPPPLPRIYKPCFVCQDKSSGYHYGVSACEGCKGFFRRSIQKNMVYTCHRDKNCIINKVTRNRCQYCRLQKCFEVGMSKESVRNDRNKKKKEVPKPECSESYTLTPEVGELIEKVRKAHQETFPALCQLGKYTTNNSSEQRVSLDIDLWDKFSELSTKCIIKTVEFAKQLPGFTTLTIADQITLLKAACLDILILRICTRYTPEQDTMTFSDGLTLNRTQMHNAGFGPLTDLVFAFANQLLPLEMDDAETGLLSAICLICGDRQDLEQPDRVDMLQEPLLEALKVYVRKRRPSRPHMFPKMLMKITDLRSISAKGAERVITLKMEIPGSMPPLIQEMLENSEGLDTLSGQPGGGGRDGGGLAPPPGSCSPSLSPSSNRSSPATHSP
smiles,measurement,setting,value
CCCCN(CCCC)C(=S)[S-].CCCCN(CCCC)C(=S)[S-].[Ni+2],outcome,[1],inactive
same,outcome,[2],inactive
same,outcome,[3],inactive
same,outcome,[4],inactive
same,outcome,[5],inactive
same,outcome,[6],inactive
same,outcome,[7],inactive
same,outcome,[8],inactive
same,outcome,[9],inactive
same,outcome,[10],inactive
same,outcome,[11],inactive
CCOP(=S)(OCC)SCSc1cc(Cl)ccc1Cl,outcome,[1],inactive
same,outcome,[2],inactive
same,outcome,[3],inactive
same,outcome,[12],inactive
same,outcome,[13],inactive
same,outcome,[10],inactive
O=C(NC(=O)c1c(F)cccc1F)Nc1cc(Cl)c(OC(F)(F)C(F)C(F)(F)F)cc1Cl (configuration not stated),outcome,[1],inactive
same,AC50,[2],73 µM (active)
same,outcome,[3],inactive
same,outcome,[12],inactive
same,outcome,[13],inactive
same,outcome,[10],inactive
same,outcome,[14],inactive
same,outcome,[15],inactive
same,outcome,[16],inactive
O=[N+]([O-])c1ccc(Cl)c([N+](=O)[O-])c1,AC50,[1],3.71 µM (active)
same,outcome,[2],inactive
same,outcome,[3],inactive
same,outcome,[12],inactive
same,outcome,[16],inactive
same,outcome,[11],inactive
Cc1cccc(N=Nc2ccc(N(C)C)cc2)c1,outcome,[1],inactive
same,AC50,[2],5.01 µM (active)
same,outcome,[3],inactive
same,outcome,[12],inactive
same,outcome,[13],inactive
same,outcome,[17],inactive
same,outcome,[10],inactive
same,outcome,[14],inactive
O=C(CCl)Nc1ccccc1,outcome,[1],inactive
same,AC50,[2],2.21 µM (active)
same,AC50,[3],8.75 µM (active)
same,AC50,[12],7.86 µM (active)
same,outcome,[13],inactive
same,outcome,[17],inactive
same,AC50,[10],2.7 µM (active)
same,outcome,[14],inactive
CCCCN(CCCCO)N=O,outcome,[1],inactive
same,outcome,[2],inactive
same,outcome,[3],inactive
same,outcome,[12],inactive
same,outcome,[17],inactive
same,outcome,[10],inactive
same,outcome,[14],inactive
same,outcome,[16],inactive
O=C(NC(=O)c1c(F)cccc1F)Nc1cc(Cl)c(Oc2ncc(C(F)(F)F)cc2Cl)c(Cl)c1,outcome,[1],inactive
same,AC50,[2],31.9 µM (active)
same,outcome,[3],inactive
same,outcome,[12],inactive
same,outcome,[17],inactive
same,outcome,[10],inactive
C#CCO,outcome,[1],inactive
same,outcome,[2],inactive
same,outcome,[3],inactive
same,outcome,[12],inactive
same,outcome,[13],inactive
same,outcome,[17],inactive
same,outcome,[10],inactive
same,outcome,[15],inactive
same,outcome,[16],inactive
same,outcome,[11],inactive
Nc1nc(N)nc(Cl)n1,outcome,[1],inactive
same,outcome,[2],inactive
same,outcome,[3],inactive
same,outcome,[12],inactive
same,outcome,[13],inactive
same,outcome,[10],inactive
same,outcome,[15],inactive
same,outcome,[11],inactive
COc1ccc(N)cc1,outcome,[1],inactive
same,outcome,[2],inactive
same,outcome,[3],inactive
same,outcome,[12],inactive
same,outcome,[13],inactive
same,outcome,[17],inactive
same,outcome,[10],inactive
same,outcome,[14],inactive
same,outcome,[11],inactive
CC(c1ccc(O)cc1)c1ccc(O)cc1,outcome,[1],inactive
same,AC50,[2],67.4 µM (active)
same,AC50,[3],120 µM (active)
same,outcome,[12],inactive
same,outcome,[13],inactive
same,outcome,[10],inactive
same,AC50,[14],27.7 µM (active)
same,outcome,[15],inactive
C[As+](C)(C)CC(=O)[O-],outcome,[1],inactive
same,outcome,[2],inactive
same,outcome,[3],inactive
same,outcome,[12],inactive
same,outcome,[18],inactive
same,outcome,[15],inactive
same,outcome,[16],inactive
N#CS,outcome,[1],inactive
same,outcome,[2],inactive
same,outcome,[3],inactive
same,outcome,[12],inactive
same,outcome,[17],inactive
same,outcome,[14],inactive
COc1ccccc1N,outcome,[1],inactive
same,outcome,[2],inactive
same,outcome,[3],inactive
same,outcome,[4],inactive
same,outcome,[5],inactive
same,outcome,[6],inactive
same,outcome,[7],inactive
same,outcome,[13],inactive
same,outcome,[8],inactive
same,outcome,[19],inactive
same,outcome,[18],inactive
same,outcome,[9],inactive
same,outcome,[10],inactive
same,outcome,[14],inactive
same,outcome,[15],inactive
same,outcome,[16],inactive
O=C(NC(=O)c1c(F)cccc1F)Nc1cc(Cl)c(F)c(Cl)c1F,outcome,[1],inactive
same,outcome,[2],inactive
same,outcome,[3],inactive
same,outcome,[12],inactive
same,outcome,[10],inactive
same,outcome,[15],inactive
[F][Sn]([c]1ccccc1)([c]1ccccc1)[c]1ccccc1,AC50,[1],2.12 µM (active)
same,outcome,[2],inactive
same,AC50,[3],0.335 µM (active)
same,AC50,[12],0.316 µM (active)
same,AC50,[10],0.0401 µM (active)
same,outcome,[14],inactive
CCCCCCCCCCCCCCC(Br)C(=O)O (configuration not stated),outcome,[1],inactive
same,AC50,[2],30.1 µM (active)
same,AC50,[3],161 µM (active)
same,outcome,[12],inactive
same,AC50,[13],1.44 µM (active)
same,AC50,[17],7.74 µM (active)
same,AC50,[10],11.4 µM (active)
same,outcome,[14],inactive
same,outcome,[11],inactive
